From PubChem BioAssay (Tox21)
Results filed as inconclusive are left out. The source made the active and inactive calls. Unless noted, the call rests on the fitted dose curve; in most records, active means well fitted curve in the direction sought with a large enough effect in the repeat runs; inconclusive means weak or mixed curves; inactive means no such curve, though single readings can be large; an effect the other way counts as inactive or inconclusive.

Tests used:
[1] = target: Nuclear receptor subfamily 1 group I member 3 (Homo sapiens) (UniProt Q14994); test: qHTS assay to identify small molecule antagonists of the constitutive androstane receptor (CAR) signaling pathway (AID 1224838); further: nearly all actives have a fitted effect of over 40% in size; further: potency means the concentration at half of the fitted maximal effect
Sequence of Nuclear receptor subfamily 1 group I member 3 (Homo sapiens) (Q14994 whole entry, looked up): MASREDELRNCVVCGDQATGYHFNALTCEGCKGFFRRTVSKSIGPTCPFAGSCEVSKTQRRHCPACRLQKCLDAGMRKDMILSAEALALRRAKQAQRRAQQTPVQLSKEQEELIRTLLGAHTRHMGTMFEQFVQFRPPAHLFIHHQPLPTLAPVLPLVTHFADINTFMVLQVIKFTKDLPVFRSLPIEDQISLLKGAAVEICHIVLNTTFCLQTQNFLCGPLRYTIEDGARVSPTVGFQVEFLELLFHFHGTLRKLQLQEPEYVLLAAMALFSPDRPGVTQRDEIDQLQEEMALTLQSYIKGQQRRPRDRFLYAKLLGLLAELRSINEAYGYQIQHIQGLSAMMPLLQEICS
In short: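 Cell line: HepG2 double-stable for hCAR and CYP2B6-2.2kb reporter. Agonist: CITCO, 50 nM final. Compounds: 15 concentrations, 24 h, 37 C. Detection: ONE-Glo luminescence.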

[2] = target: Nuclear receptor subfamily 1 group I member 3 (Homo sapiens) (UniProt Q14994); test: qHTS assay to identify small molecule agonists of the constitutive androstane receptor (CAR) signaling pathway (AID 1224839); further: nearly all actives have a fitted effect of over 15% in size; further: potency means the concentration at half of the fitted maximal effect;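 on activation: HepG2 cells stably carrying human CAR and a CYP2B6 luciferase reporter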
In short: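 HepG2 cells stably expressing hCAR and a CYP2B6-2.2kb luciferase reporter were treated with compounds at 15 concentrations plus 0.75 uM PK11195 (final) for 24 h at 37 C; luminescence was read after ONE-Glo addition.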

[3] = qHTS assay to identify small molecule antagonists of the estrogen related receptor signaling pathway with the pleiotropic PPARgamma coactivator (PGC) from Tox21 10K library (AID 1224841; call rule not given here; further: actives are mostly falling curves and most rising ones were filed inactive; nearly all actives have a fitted effect of over 50% in size; further: potency means the concentration at half of the fitted maximal effect)
In short: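 qHTS antagonist format: PGC/ERR cells, 2k/well, compound in DMSO by pin transfer after 6 h attachment, 18 h treatment at 37 C, One-Glo luminescence read at 30 min.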

[4] = qHTS assay to identify small molecule agonists of the estrogen related receptor signaling pathway with the pleiotropic PPARgamma coactivator (PGC) from Tox21 10K library (AID 1224842); further: nearly all actives have a fitted effect of over 15% in size
In short: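 PGC/ERR reporter cell line, 2,000 cells per well, incubated 6 h at 37 C before 23 nL compound in DMSO was added. After 18 h at 37 C, One-Glo luminescence read following 30 min at room temperature.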

[5] = target: Thyrotropin receptor (Homo sapiens) (UniProt P16473); test: qHTS assay to identify small molecule agonists of the thyroid stimulating hormone receptor (TSHR) signaling pathway (AID 1224843; calls by dose curve; further: nearly all actives have a fitted effect of over 45% in size)
Sequence of Thyrotropin receptor (Homo sapiens) (P16473 whole entry, looked up): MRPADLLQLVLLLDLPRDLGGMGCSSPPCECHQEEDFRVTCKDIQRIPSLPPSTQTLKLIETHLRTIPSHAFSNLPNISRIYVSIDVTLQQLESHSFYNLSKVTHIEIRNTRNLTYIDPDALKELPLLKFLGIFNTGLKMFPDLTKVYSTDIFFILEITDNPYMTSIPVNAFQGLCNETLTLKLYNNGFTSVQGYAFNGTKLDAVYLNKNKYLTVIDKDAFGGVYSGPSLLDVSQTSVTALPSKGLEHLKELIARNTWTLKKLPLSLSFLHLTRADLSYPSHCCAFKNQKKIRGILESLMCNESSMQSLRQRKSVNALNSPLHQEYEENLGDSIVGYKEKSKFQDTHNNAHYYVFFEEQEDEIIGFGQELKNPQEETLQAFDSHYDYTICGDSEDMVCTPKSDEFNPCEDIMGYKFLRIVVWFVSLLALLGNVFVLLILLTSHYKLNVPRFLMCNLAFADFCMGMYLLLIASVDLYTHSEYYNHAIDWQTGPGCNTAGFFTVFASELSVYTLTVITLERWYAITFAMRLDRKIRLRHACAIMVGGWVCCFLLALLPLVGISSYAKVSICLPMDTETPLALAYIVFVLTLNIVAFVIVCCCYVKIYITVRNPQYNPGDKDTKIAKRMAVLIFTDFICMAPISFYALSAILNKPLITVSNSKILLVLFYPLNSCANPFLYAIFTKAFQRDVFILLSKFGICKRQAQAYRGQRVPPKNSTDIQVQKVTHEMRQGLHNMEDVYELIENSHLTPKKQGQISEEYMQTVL
In short: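 TSHR-HEK293 cells in agonist mode, 30 min room-temperature step, then cAMP measured by competitive HTRF (cAMP-d2 with anti-cAMP cryptate) after 1 h at room temperature. Tested at 15 concentrations in triplicate.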

[6] = qHTS assay to identify small molecule agonists of the hypoxia (HIF-1) signaling pathway - cell viability counter screen (AID 1224844; calls by dose curve; further: nearly all actives have a fitted effect of over 50% in size; further: potency means the concentration at half of the fitted maximal effect)
In short: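 Cells (HRE-bla ME-180, 2,000 per well) sat 5 hrs at 37C, got compound for 17 hrs, were read for CCF4-AM FRET, and were finally lysed with CellTiter-Glo for a 30 min room-temperature luminescence read.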

[7] = qHTS assay to identify small molecule agonists of H2AX - cell viability counter screen (AID 1224847; calls by dose curve; further: nearly all actives have a fitted effect of over 30% in size; further: potency means the concentration at half of the fitted maximal effect; on activity change, negative = cytotoxicity: top concentration of the series differs between compounds)
In short: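 Wild-type CHO-K1 cells (10% FBS medium) were plated overnight at 37C, exposed to compounds at 15 concentrations for 3 hr at 37C (0.76% DMSO final), and viability was read as CellTiter-Glo luminescence after 30 min at room temperature.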

[8] = qHTS assay to identify small molecule antagonists of the estrogen related receptor (ERR) signaling pathway from Tox21 library (AID 1224848); further: nearly all actives have a fitted effect of over 50% in size; further: potency means the concentration at half of the fitted maximal effect
In short: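 ERR reporter cell line (from NTP) seeded 2,000 cells/well, rested 6 h at 37 C/5% CO2, then pin-dosed with compounds in DMSO. After 18 h at 37 C, ONE-Glo added; luminescence read after 30 min at room temperature.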

[9] = qHTS assay to identify small molecule agonists of the estrogen related receptor (ERR) signaling pathway from Tox21 library (AID 1224849; calls by dose curve; further: nearly all actives have a fitted effect of over 15% in size); conditions: ERR reporter cell line, ONE-Glo luciferase, 18 h; at 92.4 µM (top of the series) unless noted
In short: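 Screening used an NTP-provided ERR luciferase cell line. Compounds in DMSO were added 6 h after seeding and left 18 h at 37 C before a 30 min ONE-Glo step and luminescence reading.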

[10] = qHTS RealTime-Glo MT Cell Viability Assay in HepG2 cells - 24 hour (AID 1224867); further: nearly all actives have a fitted effect of over 50% in size
In short: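 Compound treatment began 5 h after plating HepG2 cells (600/well) with NanoLuc luciferase and prosubstrate. Plates stayed at 37 C for 40 h; luminescence was captured at six time points, 0 h through 40 h.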

[11] = A CellTox Green Cytotoxicity Assay to monitor cytotoxicity in HEK293 cells - 0 hour (AID 1224869); further: nearly all actives have a fitted effect of over 50% in size
In short: (§1)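 Fluorescence intensity, read at 0, 8, 16, 24, 32 and 40 h of compound treatment, reflected dye binding to DNA of dead HEK293 cells; compounds (23 nL, DMSO) were added 5 h after plating cells with reagent.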

[12] = qHTS RealTime-Glo MT Cell Viability Assay in HepG2 cells - 40 hour (AID 1224870); further: nearly all actives have a fitted effect of over 50% in size; further: potency means the concentration at half of the fitted maximal effect
In short: (§2)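 HepG2 cells (600/well) mixed with RealTime-Glo MT reagent, settled 5 h at 37 C/5% CO2 before compound addition. Nonlytic NanoLuc luminescence from viable-cell prosubstrate reduction read repeatedly during 40 h treatment at 37 C.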

[13] = A CellTox Green Cytotoxicity Assay to monitor cytotoxicity in HEK293 cells - 40 hour (AID 1224871); further: nearly all actives have a fitted effect of over 45% in size; further: potency means the concentration at half of the fitted maximal effect
In short: as §1

[14] = qHTS RealTime-Glo MT Cell Viability Assay in HEK293 cells - 16 hour (AID 1224872); further: nearly all actives have a fitted effect of over 50% in size; further: potency means the concentration at half of the fitted maximal effect; on activity change, negative = cytotoxicity: top concentration of the series differs between compounds
In short: (§3)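 Quantitative high-throughput screen of the Tox21 10K library in HEK293: cells and RealTime-Glo reagents plated together, compound added at 5 h, luminescence monitored through 40 h at 37 C.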

[15] = qHTS RealTime-Glo MT Cell Viability Assay in HEK293 cells - 40 hour (AID 1224874); conditions: RealTime-Glo luminescence; max response: stronger effect = lower value; further: nearly all actives have a fitted effect of over 50% in size; further: potency means the concentration at half of the fitted maximal effect
In short: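 Viable HEK293 cells reduce a cell-permeant prosubstrate; the product diffuses out and is consumed by NanoLuc in the medium to give light. Compounds went in after a 5 h incubation and plates were read over the treatment course.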

[16] = qHTS RealTime-Glo MT Cell Viability Assay in HEK293 cells - 32 hour (AID 1224868); further: nearly all actives have a fitted effect of over 50% in size; further: potency means the concentration at half of the fitted maximal effect; on activity change, negative = cytotoxic: top concentration of the series differs between compounds
In short: as §3

[17] = qHTS assay to identify small molecule agonists of H2AX (AID 1224845; active means well fitted activation curve with a large enough effect in the signal ratio in the repeat runs, not every such curve was filed as active; the % refers to the signal ratio)
In short: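 Wild-type CHO-K1 cells, plated overnight, exposed 3hr at 37C to 15 concentrations (0.76% DMSO final). Lysed, then HTRF anti-pH2AX (S139) cryptate and anti-H2AX-d2 antibodies, 24 hr room temperature; 665/620 nm emission read.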

[18] = qHTS assay to identify small molecule agonists of the hypoxia (HIF-1) signaling pathway (AID 1224846; active means well fitted activation curve with a large enough effect in the signal ratio in the repeat runs, not every such curve was filed as active; the % refers to the signal ratio)
In short: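 A low-serum medium (0.5% dialyzed FBS) holding 2,000 HRE-bla ME-180 cells per well is preincubated for 5 hrs, dosed with compounds by pintool, and kept a further 17 hrs at 37C, 5% CO2 before CCF4-AM FRET detection of beta-lactamase.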

[19] = qHTS RealTime-Glo MT Cell Viability Assay in HepG2 cells - 8 hour (AID 1224873); further: nearly all actives have a fitted effect of over 55% in size; further: potency means the concentration at half of the fitted maximal effect
In short: as §2

[20] = qHTS assay to identify small molecule antagonists of the estrogen related receptor signaling pathway with the pleiotropic PPARgamma coactivator (PGC) from Tox21 10K library - cell viability counter screen (AID 1224840; active means well fitted cell-killing curve with a large enough effect in the repeat runs, not every such curve was filed as active; further: nearly all actives have a fitted effect of over 40% in size)
In short: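 Following seeding of 2,000 PGC/ERR cells/well and 6 hours' incubation, test compounds were delivered in DMSO. The plates then sat 17.5 hours at 37 C before a fluorogenic live-cell protease reagent (CellTiter-Fluor) was read after 30 min.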
On the % scale 0 is the no-effect control and ±100 the full control effect.

O=[N+]([O-])c1ccc(O)c2ncccc12
inactive: Potency [1] | Potency [4] | Potency [5] | Potency [6] | Potency [7] | activity change, positive = activation [9] -55.9% [at 42.5 µM] | Potency [10] | Potency [11] | Potency [12] | Potency [14]
active: Potency [2] 11.9 µM | Potency [3] 5.31 µM | Potency [8] 5.31 µM | Potency [13] 9.52 µM | Potency [15] 9.52 µM

Cc1cc(Br)ccc1NC(=O)CCl
inactive: Potency [2] | Potency [4] | Potency [5] | Potency [7] | activity change, positive = activation [9] -79.8% | Potency [11]
active: Potency [1] 68.6 µM | Potency [3] 6.11 µM | Potency [6] 21.9 µM | Potency [8] 15.4 µM | Potency [16] 24.5 µM | Potency [12] 43.6 µM | Potency [13] 30.9 µM | Potency [14] 38.9 µM | Potency [15] 19.5 µM

CCCCCCCCCCCCS(=O)(=O)Cl
inactive: activity, negative = inhibition [1] -3.15% [at 19 µM] | activation [2] -0.0973% [at 19 µM] | activation [5] -1.12% [at 19 µM] | activity change, negative = cytotoxicity [6] -3.11% [at 15.8 µM] | activation (H2AX phosphorylation) [17] 0.0057% [at 31.6 µM] | activation [18] 1.7% [at 15.8 µM] | activity change, negative = cytotoxicity [7] 2.47% [at 31.6 µM] | activity change, negative = cytotoxicity [10] 3.24% [at 15.8 µM] | activity change, negative = cytotoxic [16] 18.8% [at 15.8 µM] | cytotoxicity [11] 0.643% [at 15.8 µM] | activity change, negative = cytotoxic [12] 12.8% [at 15.8 µM] | activity change, negative = cytotoxicity [14] 11.1% [at 15.8 µM] | max response [15] 12.1%

O=C1OC2(c3ccccc31)c1ccc(O)c(Br)c1Oc1c2ccc(O)c1Br
inactive: Potency [1] | Potency [2] | Potency [3] | Potency [4] | Potency [6] | Potency [7] | Potency [8] | activity change, positive = activation [9] -9.26% | Potency [10] | Potency [16] | Potency [12]

Oc1cccc2c(O)cccc12
inactive: Potency [1] | Potency [4] | Potency [5] | Potency [8] | activity change, positive = activation [9] -6.39% | Potency [10] | Potency [11] | Potency [12] | Potency [13] | Potency [19] | max response [15] 3.51%
active: Potency [2] 30.6 µM | Potency [3] 2.73 µM

O=c1[nH]cccc1O
active: Potency [8] 19.3 µM
inactive: Potency [1] | Potency [2] | Potency [3] | Potency [4] | Potency [6] | Potency [17] | Potency [18] | Potency [7] | activity change, positive = activation [9] -37% | Potency [10] | Potency [16] | Potency [11] | Potency [12] | Potency [13] | Potency [14] | max response [15] -23.7%

CCC(C)(C)c1ccc(CC(C)CN2C[C@@H](C)O[C@@H](C)C2)cc1 (stereo partly specified)
active: Potency [6] 23.9 µM | Potency [7] 55.2 µM | Potency [13] 23.9 µM
inactive: Potency [1] | Potency [2] | Potency [3] | Potency [4] | activity change, positive = activation [9] -22.5% [at 42.5 µM] | Potency [10] | Potency [16] | Potency [12] | Potency [14] | Potency [19] | max response [15] -25.5%

CCc1c(C)cc(N)c(CC)c1N
inactive: Potency [1] | Potency [20] | Potency [4] | Potency [5] | Potency [6] | Potency [17] | Potency [7] | Potency [8] | activity change, positive = activation [9] -1.89% | Potency [10] | Potency [16] | Potency [12] | Potency [13] | Potency [14] | Potency [19] | max response [15] 1.8%

C=CC(=O)O[C@H]1C[C@@H]2CC[C@@]1(C)C2(C)C
inactive: Potency [2] | Potency [20] | Potency [4] | Potency [6] | Potency [18] | Potency [7] | Potency [8] | activity change, positive = activation [9] 1.18% | Potency [10] | Potency [16] | Potency [11] | Potency [12] | Potency [14] | Potency [19] | max response [15] 3.56%

O=C(c1ccccc1)c1ccc(Cl)cc1
inactive: Potency [1] | Potency [5] | Potency [6] | Potency [18] | Potency [7] | Potency [10] | Potency [16] | Potency [11] | Potency [12] | Potency [13] | Potency [14] | Potency [19] | max response [15] 0.405%

CCOC(=O)C1=NN(c2ccc(Cl)cc2Cl)C(C)(C(=O)OCC)C1 (stereo unspecified)
inactive: Potency [20] | Potency [4] | Potency [6] | Potency [17] | Potency [18] | activity change, positive = activation [9] -36.6% | Potency [10] | Potency [11] | Potency [12] | Potency [13] | Potency [19]
active: Potency [7] 113 µM | Potency [8] 48.6 µM

O=C(N[C@H](CO)[C@H](O)c1ccc([N+](=O)[O-])cc1)C(Cl)Cl
inactive: Potency [1] | Potency [6] | Potency [17] | Potency [7] | Potency [10] | Potency [11] | Potency [12] | Potency [19]

CO[Si](OC)(c1ccccc1)c1ccccc1
inactive: Potency [2] | Potency [4] | Potency [5] | Potency [7] | activity change, positive = activation [9] -12.9% | Potency [16] | Potency [12] | Potency [13] | Potency [14] | max response [15] -18.7%

CC(Cc1ccc(O)c(O)c1)C(C)Cc1ccc(O)c(O)c1 (stereo unspecified)
active: Potency [16] 34.7 µM | Potency [14] 49 µM | Potency [19] 43.6 µM | Potency [15] 38.9 µM
inactive: Potency [1] | Potency [4] | Potency [5] | Potency [6] | activity change, positive = activation [9] -42.5% | Potency [11] | Potency [13]

CN1CCN(C)CC1
inactive: Potency [20] | Potency [5] | Potency [6] | Potency [17] | Potency [18] | Potency [7] | Potency [10] | Potency [16] | Potency [11] | Potency [12] | Potency [13] | Potency [14] | Potency [19] | max response [15] 7.77%

C=C[Si](C)(C)Cl
inactive: viability change, negative = cytotoxic [20] 3.07% [at 8.39 µM] | activation [5] -10.3% [at 8.39 µM] | activity change, negative = cytotoxicity [6] -0.253% [at 6.97 µM] | activation (H2AX phosphorylation) [17] 0.0782% [at 14 µM] | activation [18] 0.268% [at 7.01 µM] | activity change, negative = cytotoxicity [7] -1.05% [at 14 µM] | activity change, negative = cytotoxicity [10] -0.615% [at 6.97 µM] | activity change, negative = cytotoxic [16] -3.52% [at 6.97 µM] | activity change, negative = cytotoxic [12] 24.3% [at 6.97 µM] | cytotoxicity increase [13] -9.04% [at 6.97 µM] | activity change, negative = cytotoxicity [14] -7.44% [at 6.97 µM] | viability change, negative = cytotoxic [19] -15.7% [at 6.97 µM] | max response [15] -5.42%
